Experimental data as given in PubChem BioAssay (Tox21).
Records with an inconclusive call do not appear. Unmarked numbers belong to inactive results. The source made the active and inactive calls. Calls come from the whole dose curve.

The compounds below were run against Peroxisome proliferator-activated receptor delta (Homo sapiens) (UniProt Q03181) (assay: qHTS assay to identify small molecule agonists of the peroxisome proliferator-activated receptor delta (PPARd) signaling pathway (AID 743212)). Conditions: HEK293H PPARd-UAS-bla, beta-lactamase FRET ratio, 17 h; series mostly up to 62.6 µM.
Chain of Peroxisome proliferator-activated receptor delta (Homo sapiens) (Q03181 whole entry, looked up): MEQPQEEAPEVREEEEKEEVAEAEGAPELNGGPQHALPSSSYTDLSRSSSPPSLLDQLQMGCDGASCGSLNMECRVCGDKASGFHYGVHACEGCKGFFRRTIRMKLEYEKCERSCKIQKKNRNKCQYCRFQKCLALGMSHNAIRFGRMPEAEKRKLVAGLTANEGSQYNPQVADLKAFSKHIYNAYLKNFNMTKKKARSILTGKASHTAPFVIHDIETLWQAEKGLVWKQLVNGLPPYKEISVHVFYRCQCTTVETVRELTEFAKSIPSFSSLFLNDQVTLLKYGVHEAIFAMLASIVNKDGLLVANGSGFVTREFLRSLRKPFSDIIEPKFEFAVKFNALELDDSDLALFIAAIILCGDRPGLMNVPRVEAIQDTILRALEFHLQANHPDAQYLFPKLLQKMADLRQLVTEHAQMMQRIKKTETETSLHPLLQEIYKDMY
Source text: U.S. Tox21 Program National Center for Advancing Translational Sciences [NCATS] NIH Chemical Genomics Center [NCGC] U.S. Environmental Protection Agency [EPA] National Institutes of Environmental Health Sciences [NIEHS] National Toxicology Program [NTP] U.S. Food and Drug Administration [FDA] Tox21 Assay Overview: The peroxisome proliferator-activated receptors (PPARs) are lipid-activated transcription factors of the nuclear receptor superfamily with three distinct subtypes namely PPAR alpha, PPAR delta (PPARd) and PPAR gamma. All these subtypes heterodimerizes with Retinoid X receptor (RXR) and have different physiological functions. […] To identify the compounds that activate PPAR-delta signaling, GeneBLAzer PPAR delta UAS-bla HEK293H cell line (Invitrogen, Carlsbad, CA, USA) containing a beta-lactamase reporter gene under the control of an Upstream Activator Sequence (UAS) was used to screen the Tox21 compound library.
Tox21 Assay Protocol Summary: PPARd-bla cells were dispensed at 3000 cells/6uL/well in 1536-well black wall/clear bottom plates using a Multidrop Combi (Thermo Fisher Scientific, Waltham, MA) dispenser. After the assay plates were incubated at 37 C and 5% CO2 for 5 h, 23 nL of compounds dissolved in DMSO, positive controls or DMSO only was transferred to the assay plate by a Pintool station (Kalypsys, San Diego, CA). The assay plates were incubated at 37C for 17 h. After 1 uL of LiveBLAzerTM B/G FRET substrate was added using a Bioraptr Flying Reagent Dispenser (FRD) workstation (Beckman Coulter, Indianapolis, IN, USA), the plates were incubated at room temperature for 2 h, and fluorescence intensity was measured by an Envision plate reader (PerkinElmer, Shelton, CT).
% is set by controls: 0 for no effect and ±100 for the full control effect.

SMILES	outcome	activation
CCCCCCCCCCCCCCC1CO1 (stereo not given)	inactive	
NCCCN(CCO)CCO	inactive	
Cc1ccc(O)c([C@H](CCN(C(C)C)C(C)C)c2ccccc2)c1	inactive	
CC1CCc2cc(F)cc3c(=O)c(C(=O)O)cn1c23 (stereo not given)	inactive	
Oc1ccc(O)c2c(O)cccc12	inactive	
CCCCC(CC)(CO)CO	inactive	
Nc1ccc(C(=O)N2CC3CC(CN(Cc4ccccc4)C3)C2)cc1	inactive	
O=c1[nH]cnc2ccccc12	inactive	
CCCCOC(O)CC (stereo not given)	inactive	
Oc1ccc(Cc2ccccc2)cc1	inactive	
CCOC(=O)CC(C)C	inactive	
CCOC(=O)C1=NN(c2ccccc2)C(=O)C1	inactive	
N#CCCNCCC#N	inactive	
CCN1CCC[C@H]1CNC(=O)c1c(OC)ccc(Br)c1OC	inactive	
CC(C)(C)C1CCCCC1O (stereo not given)	inactive	
CCCCCCCCCCCCCCCBr	inactive	
CCCCCOC(=O)c1ccc(O)cc1	inactive	
Oc1ccc(Sc2ccc(O)cc2)cc1	inactive	
NC[C@H]1O[C@H](O[C@H]2[C@H](O)[C@@H](O[C@H]3O[C@H](CO)[C@@H](O)[C@H](N)[C@H]3O)[C@H](N)C[C@@H]2N)[C@H](O)[C@@H](O)[C@@H]1O		-4.29% [at 5.95 µM]
CCCCCCCCCCCCCCCC(=O)OC/C=C(C)/C=C/C=C(C)/C=C/C1=C(C)CCCC1(C)C	inactive	

SMILES	outcome	activation
COc1ccc2[nH]c(S(=O)Cc3ncc(C)c(OC)c3C)nc2n1 (stereo not given)	inactive	
Cn1c(=O)c2c(ncn2CC(O)CO)n(C)c1=O (stereo not given)	inactive	
O=C(O)C(c1ccc(Cl)cc1)c1ccc(Cl)cc1	inactive	
N#CCc1cccc(C(F)(F)F)c1	inactive	
CCCCCC/C=C/C=O	inactive	
COc1ccc([C@@H]2Sc3ccccc3N(CCN(C)C)C(=O)[C@@H]2OC(C)=O)cc1	inactive	
CCCCCCCC/C=C\CCCCCCCC(N)=O	inactive	
Nc1nc(N)c(-c2ccccc2)s1	inactive	
Nc1ccc(C(=O)Nc2ccccc2N)cc1	inactive	
CC(C(=O)O)c1ccc(C(=O)c2ccccc2)s1 (stereo not given)	inactive	
Nc1cnn([C@@H]2O[C@H](CO)[C@@H](O)[C@H]2O)c(=O)n1	inactive	
CC(=O)c1c(C)c([N+](=O)[O-])c(C(C)(C)C)c([N+](=O)[O-])c1C	inactive	
COC(=O)CSc1cc(N=c2sc(=O)n3n2CCCC3)c(F)cc1Cl	inactive	
O=[N+]([O-])c1cccc(Cl)c1Cl	inactive	
O=C(/C=C/c1ccc(O)c(O)c1)O[C@@H]1C[C@](O)(C(=O)O)C[C@@H](O)[C@H]1O	inactive	
OC(CCN1CCCCC1)(c1ccccc1)C1CCCCC1 (stereo not given)	inactive	
Cc1c(Cn2ccnc2)c2ccccc2n1CCC(=O)O	inactive	
CCCCc1cc2ccccc2c(OCCN(C)C)n1	inactive	
CCOC(=O)CC(=O)c1cc(F)c(Cl)nc1Cl	inactive	
CC(C)CCCC(C)CCO (stereo not given)	inactive	
